This is part of a sample that, as a whole, favours compounds with a hit. Of some 79,000 tested, about 15% had one in any assay. Activity calls are given as the source filed them. Rule as the data show it: active = growth inhibition above about 70%; inactive = the rest.
Experiments:
[1] = NCI Yeast Anticancer Drug Screen. Data for the rad52 strain (AID 147);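 also: 0% = growth of vehicle-treated control cultures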; conditions: S. cerevisiae rad52 mutant growth inhibition, active compounds read high
Outline: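 Vehicle-treated cultures served as the reference for growth inhibition of compound-exposed yeast bearing a DNA repair mutation.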

[2] = NCI Yeast Anticancer Drug Screen. Data for the wt1 strain (AID 149);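 also: 0% = growth of vehicle-treated wt1 cultures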; conditions: S. cerevisiae wt1 strain (SPY 50644) growth inhibition, active compounds read high
Outline: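 Vehicle-normalised growth inhibition; strain wt1; compound exposure.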

[3] = NCI Yeast Anticancer Drug Screen. Data for the rad50EPP+ strain (AID 151);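 also: 0% = growth of vehicle-treated control cultures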; conditions: S. cerevisiae rad50 mutant strain, active compounds read high
Outline: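 In this screen, rad50EPP+ yeast were exposed to compounds. Growth inhibition was scored against vehicle-treated controls.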

[4] = NCI Yeast Anticancer Drug Screen. Data for the mgt1 strain (AID 153); conditions: S. cerevisiae mgt1 mutant growth inhibition, active compounds read high
Outline: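 mgt1 strain exposed; growth vs vehicle control recorded as inhibition.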

[5] = NCI Yeast Anticancer Drug Screen. Data for the rad50 strain (AID 155);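 also: 0% = growth of vehicle-only cultures of the same strain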; conditions: S. cerevisiae rad50 strain growth inhibition, active compounds read high
Outline: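 A DNA repair-deficient yeast mutant serves as the test organism; compound-induced growth inhibition is calculated against vehicle-treated cells.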

[6] = NCI Yeast Anticancer Drug Screen. Data for the mec2-1 strain (AID 157); conditions: S. cerevisiae mec2-1 strain, active compounds read high
Outline: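 Vehicle-treated cultures served as reference for growth inhibition of compound-exposed mec2-1 yeast.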

[7] = NCI Yeast Anticancer Drug Screen. Data for the sgs1 mgt1 strain (AID 161);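 also: 0% = growth of cultures given vehicle only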; conditions: S. cerevisiae sgs1 mgt1 strain, active compounds read high
Outline: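 Read-out: growth inhibition vs vehicle controls. Cells: mutant yeast strain deficient in DNA damage repair.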

[8] = NCI Yeast Anticancer Drug Screen. Data for the CLN2oe strain (AID 163);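 also: 0% = growth of vehicle-only control cultures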; conditions: S. cerevisiae CLN2oe strain, active compounds read high
Outline: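 Inhibition relative to vehicle-treated yeast is reported. Cells: strain with genetic alteration in cell-cycle control, grown with compound.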

[9] = NCI Yeast Anticancer Drug Screen. Data for the cln2 rad14 strain (AID 165);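 also: 0% = growth equal to vehicle treated cultures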; conditions: S. cerevisiae cln2 rad14 strain, active compounds read high
Outline: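 Each compound was tested on cln2 rad14 yeast. Inhibition of growth was calculated against vehicle-exposed controls.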

[10] = NCI Yeast Anticancer Drug Screen. Data for the bub3 strain (AID 167); conditions: S. cerevisiae bub3 mutant strain, active compounds read high
Outline: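 Inhibition values come from growth of compound-treated mutant yeast normalised to vehicle-treated controls.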

[11] = NCI Yeast Anticancer Drug Screen. Data for the wt2 strain (AID 169);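 also: 0% = growth of vehicle-treated yeast cultures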; conditions: S. cerevisiae wt2 strain growth inhibition, active compounds read high
Outline: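 Inhibition of yeast growth was determined after compound treatment, normalised to controls receiving only vehicle.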

[12] = NCI Yeast Anticancer Drug Screen. Data for the sgs1 strain (AID 173);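 also: 0% = growth of vehicle-only control cultures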; conditions: S. cerevisiae sgs1 mutant, active compounds read high
Outline: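 Screen format: yeast with repair or checkpoint alterations, compound exposure, growth read relative to vehicle.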

[13] = NCI Yeast Anticancer Drug Screen. Data for the mlh1 rad18 strain (AID 175); conditions: S. cerevisiae mlh1 rad18 strain growth inhibition, active compounds read high
Outline: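 Vehicle-treated cultures served as the reference for growth inhibition in a yeast strain carrying DNA damage repair alterations exposed to each compound.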

[14] = NCI Yeast Anticancer Drug Screen. Data for the mlh1 strain (AID 171);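 also: 0% = growth of vehicle-treated control cultures of the same strain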; conditions: S. cerevisiae mlh1 strain growth inhibition, active compounds read high
Outline: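 Vehicle-normalised growth inhibition of a repair- or checkpoint-altered yeast strain following compound treatment.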

[15] = NCI Yeast Anticancer Drug Screen. Data for the rad18 strain (AID 177); conditions: S. cerevisiae rad18 mutant growth inhibition, active compounds read high
Outline: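 Test articles were incubated with altered yeast defective in DNA damage repair. Results are given as inhibition of growth versus vehicle.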

[16] = NCI Yeast Anticancer Drug Screen. Data for the rad14 strain (AID 159);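 also: 0% = growth of vehicle-treated control cultures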; conditions: S. cerevisiae rad14 strain growth inhibition, active compounds read high
Outline: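 Vehicle-treated cultures served as the baseline for growth inhibition of a DNA repair-mutant yeast strain exposed to each compound.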

[17] = at 5.0 µM (retest, dose inferred, filed as 0.5)
[18] = at 50.0 µM (retest, dose inferred, filed as 5.0)

Measured: growth inhibition

O=C1Oc2ccccc2C(=O)/C1=C/N1C(=O)N/C(=C\c2ccccc2Br)C1=O
inactive: [1]; at 1.2 µM 1% | [1]; at 3.7 µM 4% | [1]; at 11.0 µM 13% | [1]; at 33.0 µM 43% | [2]; at 1.2 µM 4% | [2]; at 3.7 µM 7% | [2]; at 11.0 µM 8% | [2]; at 33.0 µM 18% | [2]; at 100.0 µM 55% | [3]; at 1.2 µM -2% | [3]; at 3.7 µM 1% | [3]; at 11.0 µM 6% | [3]; at 33.0 µM 21% | [3]; at 100.0 µM 57% | [4]; at 1.2 µM 0% | [4]; at 3.7 µM 1% | [4]; at 11.0 µM 7% | [4]; at 33.0 µM 25% | [5]; at 1.2 µM -2% | [5]; at 3.7 µM -11% | [5]; [17] -6% | [5]; at 11.0 µM -3% | [5]; at 33.0 µM 40% | [5]; [18] 54% | [6]; at 1.2 µM 1% | [6]; at 3.7 µM 1% | [6]; [17] -15% | [6]; at 11.0 µM 7% | [6]; at 33.0 µM 27% | [6]; [18] 5% | [6]; at 50.0 µM 56.1% | [7]; [17] -3% | [7]; [18] 17% | [8]; at 1.2 µM -3% | [8]; at 3.7 µM 4% | [8]; at 11.0 µM 14% | [8]; at 33.0 µM 33% | [8]; at 100.0 µM 56% | [9]; [17] 15% | [9]; [18] 13% | [9]; at 50.0 µM 39.5% | [10]; at 1.2 µM 0% | [10]; at 3.7 µM -1% | [10]; [17] 7% | [10]; at 11.0 µM 6% | [10]; at 33.0 µM 29% | [10]; [18] 33% | [11]; at 1.2 µM 1% | [11]; at 3.7 µM 2% | [11]; at 11.0 µM 6% | [11]; at 33.0 µM 33% | [12]; at 1.2 µM 2% | [12]; at 3.7 µM 5% | [12]; at 11.0 µM 14% | [12]; at 33.0 µM 54% | [13]; [17] 4% | [13]; [18] 52%
active: [1]; at 100.0 µM 91% | [4]; at 100.0 µM 96% | [5]; at 50.0 µM 91.9% | [5]; at 100.0 µM 95% | [6]; at 100.0 µM 86% | [7]; at 50.0 µM 89.7% | [10]; at 50.0 µM 94.5% | [10]; at 100.0 µM 83% | [11]; at 100.0 µM 96% | [12]; at 100.0 µM 96% | [13]; at 50.0 µM 95.5%

N#[N+]c1c([O-])c2ccccc2c2ccccc12
active: [1]; at 11.0 µM 82% | [1]; at 33.0 µM 97% | [1]; at 100.0 µM 97% | [2]; at 100.0 µM 97% | [3]; at 11.0 µM 84% | [3]; at 33.0 µM 96% | [3]; at 100.0 µM 96% | [4]; at 100.0 µM 97% | [5]; at 11.0 µM 85% | [5]; at 33.0 µM 96% | [5]; at 50.0 µM 92.7% | [5]; at 100.0 µM 96% | [6]; at 100.0 µM 97% | [7]; at 50.0 µM 76.2% | [8]; at 100.0 µM 95% | [10]; at 100.0 µM 95% | [11]; at 100.0 µM 98% | [14]; at 100.0 µM 97% | [12]; at 33.0 µM 82% | [12]; at 100.0 µM 97% | [13]; at 50.0 µM 86% | [15]; at 11.0 µM 93% | [15]; at 33.0 µM 98% | [15]; at 100.0 µM 96%
inactive: [1]; at 1.2 µM 13% | [1]; at 3.7 µM 23% | [2]; at 1.2 µM 3% | [2]; at 3.7 µM 4% | [2]; at 11.0 µM 15% | [2]; at 33.0 µM 30% | [3]; at 1.2 µM 13% | [3]; at 3.7 µM 32% | [4]; at 1.2 µM 4% | [4]; at 3.7 µM 15% | [4]; at 11.0 µM 23% | [4]; at 33.0 µM 39% | [5]; at 1.2 µM 22% | [5]; at 3.7 µM 46% | [5]; [17] -23% | [5]; [18] 35% | [6]; at 1.2 µM 0% | [6]; at 3.7 µM 0% | [6]; [17] -1% | [6]; at 11.0 µM 7% | [6]; at 33.0 µM 60% | [6]; [18] 36% | [6]; at 50.0 µM 48.6% | [7]; [17] -5% | [7]; [18] 16% | [8]; at 1.2 µM 4% | [8]; at 3.7 µM 8% | [8]; at 11.0 µM 18% | [8]; at 33.0 µM 42% | [9]; [17] -41% | [9]; [18] 2% | [9]; at 50.0 µM 47.5% | [10]; at 1.2 µM 12% | [10]; at 3.7 µM 10% | [10]; [17] -14% | [10]; at 11.0 µM 24% | [10]; at 33.0 µM 54% | [10]; [18] 22% | [10]; at 50.0 µM 44% | [11]; at 1.2 µM 2% | [11]; at 3.7 µM 5% | [11]; at 11.0 µM 12% | [11]; at 33.0 µM 60% | [14]; at 1.2 µM -1% | [14]; at 3.7 µM -1% | [14]; at 11.0 µM 20% | [14]; at 33.0 µM 65% | [12]; at 1.2 µM 0% | [12]; at 3.7 µM 4% | [12]; at 11.0 µM 20% | [13]; [17] -29% | [13]; [18] 50% | [15]; at 1.2 µM 30% | [15]; at 3.7 µM 50%

CCCC/C=C1\CCC(CN2CCCC2)C1=O (stereo unspecified)
inactive: [1]; at 1.2 µM -18% | [1]; at 3.7 µM -24% | [1]; at 11.0 µM -10% | [1]; at 33.0 µM 17% | [2]; at 1.2 µM -10% | [2]; at 3.7 µM -17% | [2]; at 11.0 µM 9% | [2]; at 33.0 µM 16% | [2]; at 100.0 µM 26% | [3]; at 1.2 µM -4% | [3]; at 3.7 µM -6% | [3]; at 11.0 µM -8% | [3]; at 33.0 µM 10% | [4]; at 1.2 µM 21% | [4]; at 3.7 µM 21% | [4]; at 11.0 µM 39% | [4]; at 33.0 µM 62% | [5]; at 1.2 µM 7% | [5]; at 3.7 µM 25% | [5]; [17] 40% | [5]; at 11.0 µM 20% | [5]; at 33.0 µM 40% | [5]; [18] 44% | [6]; at 1.2 µM 0% | [6]; at 3.7 µM 7% | [6]; [17] 4% | [6]; at 11.0 µM 27% | [6]; at 33.0 µM 23% | [6]; [18] 35% | [6]; at 50.0 µM 59.2% | [16]; at 1.2 µM 28% | [16]; at 3.7 µM 44% | [16]; at 11.0 µM 66% | [8]; at 1.2 µM 28% | [8]; at 3.7 µM 48% | [8]; at 11.0 µM 49% | [9]; [17] 39% | [9]; [18] 55% | [10]; at 1.2 µM 1% | [10]; at 3.7 µM 33% | [10]; [17] 50% | [10]; at 11.0 µM 39% | [10]; at 33.0 µM 63% | [14]; at 1.2 µM 22% | [14]; at 3.7 µM 36% | [14]; at 11.0 µM 56% | [12]; at 1.2 µM -1% | [12]; at 3.7 µM 22% | [12]; at 11.0 µM 44% | [12]; at 33.0 µM 67% | [13]; [17] 41% | [15]; at 1.2 µM -3% | [15]; at 3.7 µM 15% | [15]; at 11.0 µM 34% | [15]; at 33.0 µM 65%
active: [1]; at 100.0 µM 79% | [3]; at 100.0 µM 76% | [4]; at 100.0 µM 95% | [5]; at 50.0 µM 83% | [5]; at 100.0 µM 79% | [6]; at 100.0 µM 85% | [16]; at 33.0 µM 82% | [16]; at 100.0 µM 93% | [8]; at 33.0 µM 70% | [8]; at 100.0 µM 79% | [9]; at 50.0 µM 73.3% | [10]; [18] 81% | [10]; at 50.0 µM 80.7% | [10]; at 100.0 µM 94% | [14]; at 33.0 µM 76% | [14]; at 100.0 µM 97% | [12]; at 100.0 µM 94% | [13]; [18] 80% | [13]; at 50.0 µM 73.5% | [15]; at 100.0 µM 92%
